For some of these results: Entries with a potency or affinity are not part of this list.
Assays:
Set-up in all cases: scale not given: direction of the effect not stated beside the values
[1] = molecular target: Protein translocase subunit SecA (Escherichia coli (strain K12)) (UniProt P10408); experiment: Assay to Identify E. coli SecA ATPase Inhibitors; format: functional; settings: 30 µM
[2] = molecular target: T1, Ubiquitin-activating enzyme e1, putative (Leishmania donovani (strain BPK282A1)) (UniProt E9BSI1); experiment: Leishmania donovani Ubiquitin Activating Enzyme (LdE1); format: functional; settings: 30 µM
T1 sequence (whole entry): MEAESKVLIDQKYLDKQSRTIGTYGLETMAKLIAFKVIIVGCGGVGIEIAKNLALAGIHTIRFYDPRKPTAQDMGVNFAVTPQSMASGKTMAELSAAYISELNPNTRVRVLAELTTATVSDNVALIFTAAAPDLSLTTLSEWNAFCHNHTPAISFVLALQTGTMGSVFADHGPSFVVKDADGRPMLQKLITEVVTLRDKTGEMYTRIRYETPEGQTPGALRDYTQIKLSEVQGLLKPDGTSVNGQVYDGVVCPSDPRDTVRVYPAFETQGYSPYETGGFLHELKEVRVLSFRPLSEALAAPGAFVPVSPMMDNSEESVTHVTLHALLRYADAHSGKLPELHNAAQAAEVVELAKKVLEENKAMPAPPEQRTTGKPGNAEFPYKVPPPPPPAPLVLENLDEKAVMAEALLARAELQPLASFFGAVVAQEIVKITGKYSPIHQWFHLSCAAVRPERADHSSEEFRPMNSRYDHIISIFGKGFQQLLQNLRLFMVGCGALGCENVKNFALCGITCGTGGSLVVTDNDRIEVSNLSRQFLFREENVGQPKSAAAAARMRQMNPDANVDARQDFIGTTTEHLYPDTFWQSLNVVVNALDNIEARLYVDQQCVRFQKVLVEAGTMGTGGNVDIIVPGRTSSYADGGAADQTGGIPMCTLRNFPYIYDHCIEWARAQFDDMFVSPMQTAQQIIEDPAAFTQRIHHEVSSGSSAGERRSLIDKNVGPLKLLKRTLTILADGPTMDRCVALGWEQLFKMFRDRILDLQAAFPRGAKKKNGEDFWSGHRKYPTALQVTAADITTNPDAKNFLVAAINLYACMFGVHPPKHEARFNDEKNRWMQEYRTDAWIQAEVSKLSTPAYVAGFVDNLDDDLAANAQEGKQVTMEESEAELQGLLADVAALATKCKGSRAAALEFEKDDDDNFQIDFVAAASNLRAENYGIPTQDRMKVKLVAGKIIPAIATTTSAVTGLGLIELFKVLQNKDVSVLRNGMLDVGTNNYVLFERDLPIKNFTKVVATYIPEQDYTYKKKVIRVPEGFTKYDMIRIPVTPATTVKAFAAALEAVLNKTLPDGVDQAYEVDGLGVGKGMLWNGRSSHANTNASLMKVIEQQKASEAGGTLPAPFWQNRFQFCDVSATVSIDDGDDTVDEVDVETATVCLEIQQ

[3] = molecular target: AMP-activated protein kinase, AMPK (Homo sapiens) (UniProt P54646+O43741+P54619+Q9UGJ0+Q9Y478+Q13131+Q9UGI9); experiment: AMP-dependent Kinase enzyme assay. An in vitro enzyme assay that detects ADP turnover that is directly proportional to AMPK activity. This uses naive AMPK that is activated during the assay with MK-8722; format: functional; settings: 30 µM
[4] = molecular target: Sialic acid-binding Ig-like lectin 9 (Homo sapiens) (UniProt Q9Y336); experiment: Hs-Siglec9 ALPHAscreen SOP 20170721; settings: 10 µM
Trypanosoma cruzi = experiment: Trypanosoma cruzi phosphomannomutase and mannose-1-phosphate guanylyltransferase assay; format: functional; settings: 10 µM
[5] = molecular target: T2, Arginase-2, mitochondrial (Homo sapiens) (UniProt P78540); experiment: in vitro enzyme assay to detect the production of urea directly proportional to the activity of Arginase II; format: functional; settings: 33.3 µM; note: in the data most compounds retested in dose-response had high values
T2 sequence (whole entry): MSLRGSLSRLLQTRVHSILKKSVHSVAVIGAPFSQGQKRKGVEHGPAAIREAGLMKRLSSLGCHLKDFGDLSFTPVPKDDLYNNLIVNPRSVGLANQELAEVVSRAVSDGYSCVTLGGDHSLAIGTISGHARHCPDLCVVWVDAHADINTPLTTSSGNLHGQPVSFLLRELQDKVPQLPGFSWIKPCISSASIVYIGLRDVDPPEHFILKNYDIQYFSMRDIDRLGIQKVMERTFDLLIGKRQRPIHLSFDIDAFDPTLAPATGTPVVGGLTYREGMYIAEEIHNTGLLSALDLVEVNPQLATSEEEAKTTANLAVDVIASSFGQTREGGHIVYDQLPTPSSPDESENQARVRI

[6] = molecular target: T3, Proteasome subunit beta (Trypanosoma cruzi) (UniProt O96673); experiment: Trypanosoma cruzi proteasome chymotrypsin-like activity (TcProtChymo) assay.; note: in the data most compounds retested in dose-response had high values; format: functional; settings: 9.37 µM
T3 sequence (whole entry): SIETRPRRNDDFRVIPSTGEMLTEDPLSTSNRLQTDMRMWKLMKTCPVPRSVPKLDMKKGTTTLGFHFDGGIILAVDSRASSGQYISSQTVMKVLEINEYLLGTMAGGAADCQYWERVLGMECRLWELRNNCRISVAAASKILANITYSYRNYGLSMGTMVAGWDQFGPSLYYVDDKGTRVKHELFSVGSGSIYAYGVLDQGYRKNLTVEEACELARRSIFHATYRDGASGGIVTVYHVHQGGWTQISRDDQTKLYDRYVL

Homo sapiens = species: Homo sapiens; experiment: To identify inhibition of the IFN signalling (Jak-Stat) pathway via expression of an eGFP reporter gene under the control of an IFN-stimulated response element (ISRE) containing MxA promoter.; format: functional; settings: 30 µM
[7] = molecular target: T4, Tyrosyl-tRNA synthetase, putative (Trypanosoma cruzi (strain CL Brener)) (UniProt Q4DSP6); experiment: Trypanosoma cruzi tyrosyl tRNA synthetase (TcYRS) _High Tyrosine SOP; format: functional; settings: 30 µM; note: in the data most compounds retested in dose-response had high values
T4 sequence (whole entry): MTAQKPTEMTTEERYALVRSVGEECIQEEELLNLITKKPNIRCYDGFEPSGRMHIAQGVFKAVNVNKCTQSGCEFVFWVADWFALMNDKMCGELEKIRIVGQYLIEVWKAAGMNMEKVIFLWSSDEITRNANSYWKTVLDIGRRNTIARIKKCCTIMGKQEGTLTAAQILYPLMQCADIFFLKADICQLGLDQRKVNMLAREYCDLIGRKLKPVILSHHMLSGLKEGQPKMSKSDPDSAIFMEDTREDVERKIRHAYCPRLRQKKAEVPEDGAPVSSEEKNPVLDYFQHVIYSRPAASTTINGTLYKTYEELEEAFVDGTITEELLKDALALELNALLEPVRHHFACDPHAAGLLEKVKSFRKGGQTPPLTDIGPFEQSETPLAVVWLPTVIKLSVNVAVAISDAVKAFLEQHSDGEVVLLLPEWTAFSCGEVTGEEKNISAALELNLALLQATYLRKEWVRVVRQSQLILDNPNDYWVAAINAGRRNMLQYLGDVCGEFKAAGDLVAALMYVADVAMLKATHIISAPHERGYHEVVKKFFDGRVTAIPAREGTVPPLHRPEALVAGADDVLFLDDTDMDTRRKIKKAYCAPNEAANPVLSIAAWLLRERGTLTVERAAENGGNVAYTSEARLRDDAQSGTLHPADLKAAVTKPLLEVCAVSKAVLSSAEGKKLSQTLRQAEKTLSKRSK

[8] = molecular target: T4, Tyrosyl-tRNA synthetase, putative (Trypanosoma cruzi (strain CL Brener)); experiment: Trypanosoma cruzi tyrosyl tRNA synthetase (TcYRS) SOP; format: functional; settings: 30 µM
[9] = molecular target: Chromo domain-containing protein 1 (Saccharomyces cerevisiae (strain ATCC 204508 / S288c) (Baker's yeast)) (UniProt P32657); experiment: ScCHD-1 Enzyme Inhibition Assay; format: functional; settings: 30 µM; note: in the data most compounds retested in dose-response had high values
Chain of Chromo domain-containing protein 1 (Saccharomyces cerevisiae (strain ATCC 204508 / S288c) (Baker's yeast)) (P32657 whole entry, the tested form may be a part): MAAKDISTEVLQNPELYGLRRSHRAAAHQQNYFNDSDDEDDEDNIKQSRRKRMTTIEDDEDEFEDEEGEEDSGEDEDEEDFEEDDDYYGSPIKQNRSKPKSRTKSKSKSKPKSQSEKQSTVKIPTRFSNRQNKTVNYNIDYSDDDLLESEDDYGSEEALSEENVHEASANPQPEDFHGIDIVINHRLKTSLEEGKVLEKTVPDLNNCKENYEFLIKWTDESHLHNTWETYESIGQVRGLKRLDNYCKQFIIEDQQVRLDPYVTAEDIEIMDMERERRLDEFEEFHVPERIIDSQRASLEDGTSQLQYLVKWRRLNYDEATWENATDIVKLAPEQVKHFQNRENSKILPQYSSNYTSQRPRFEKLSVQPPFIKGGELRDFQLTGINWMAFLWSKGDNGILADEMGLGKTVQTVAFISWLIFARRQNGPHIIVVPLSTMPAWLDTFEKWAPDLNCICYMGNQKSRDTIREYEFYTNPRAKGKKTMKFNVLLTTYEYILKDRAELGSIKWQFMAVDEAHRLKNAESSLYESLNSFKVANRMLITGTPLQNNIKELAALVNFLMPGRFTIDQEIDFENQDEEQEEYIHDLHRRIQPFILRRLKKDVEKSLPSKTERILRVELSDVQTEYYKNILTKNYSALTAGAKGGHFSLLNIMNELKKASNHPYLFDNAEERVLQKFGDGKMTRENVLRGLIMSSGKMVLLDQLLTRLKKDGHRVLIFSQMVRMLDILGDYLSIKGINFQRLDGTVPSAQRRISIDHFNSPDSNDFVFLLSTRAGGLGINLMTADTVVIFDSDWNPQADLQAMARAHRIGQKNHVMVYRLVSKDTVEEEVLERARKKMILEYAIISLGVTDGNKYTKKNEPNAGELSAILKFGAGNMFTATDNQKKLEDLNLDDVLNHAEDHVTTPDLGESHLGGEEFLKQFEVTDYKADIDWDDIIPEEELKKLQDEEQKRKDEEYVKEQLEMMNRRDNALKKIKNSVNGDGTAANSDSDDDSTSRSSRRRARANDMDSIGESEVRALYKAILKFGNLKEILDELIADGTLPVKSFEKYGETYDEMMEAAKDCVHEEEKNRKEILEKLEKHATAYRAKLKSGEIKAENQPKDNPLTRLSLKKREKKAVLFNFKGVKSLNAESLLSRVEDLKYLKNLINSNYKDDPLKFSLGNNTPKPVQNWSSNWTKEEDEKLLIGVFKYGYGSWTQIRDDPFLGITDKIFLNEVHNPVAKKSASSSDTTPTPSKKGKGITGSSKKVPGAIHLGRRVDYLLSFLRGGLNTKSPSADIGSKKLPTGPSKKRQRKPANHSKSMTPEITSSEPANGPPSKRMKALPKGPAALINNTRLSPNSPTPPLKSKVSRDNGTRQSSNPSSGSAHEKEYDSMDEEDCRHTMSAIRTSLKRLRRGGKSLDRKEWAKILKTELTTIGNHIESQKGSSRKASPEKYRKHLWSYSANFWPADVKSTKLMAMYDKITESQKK

Chain of Protein translocase subunit SecA (Escherichia coli (strain K12)) (P10408 whole entry): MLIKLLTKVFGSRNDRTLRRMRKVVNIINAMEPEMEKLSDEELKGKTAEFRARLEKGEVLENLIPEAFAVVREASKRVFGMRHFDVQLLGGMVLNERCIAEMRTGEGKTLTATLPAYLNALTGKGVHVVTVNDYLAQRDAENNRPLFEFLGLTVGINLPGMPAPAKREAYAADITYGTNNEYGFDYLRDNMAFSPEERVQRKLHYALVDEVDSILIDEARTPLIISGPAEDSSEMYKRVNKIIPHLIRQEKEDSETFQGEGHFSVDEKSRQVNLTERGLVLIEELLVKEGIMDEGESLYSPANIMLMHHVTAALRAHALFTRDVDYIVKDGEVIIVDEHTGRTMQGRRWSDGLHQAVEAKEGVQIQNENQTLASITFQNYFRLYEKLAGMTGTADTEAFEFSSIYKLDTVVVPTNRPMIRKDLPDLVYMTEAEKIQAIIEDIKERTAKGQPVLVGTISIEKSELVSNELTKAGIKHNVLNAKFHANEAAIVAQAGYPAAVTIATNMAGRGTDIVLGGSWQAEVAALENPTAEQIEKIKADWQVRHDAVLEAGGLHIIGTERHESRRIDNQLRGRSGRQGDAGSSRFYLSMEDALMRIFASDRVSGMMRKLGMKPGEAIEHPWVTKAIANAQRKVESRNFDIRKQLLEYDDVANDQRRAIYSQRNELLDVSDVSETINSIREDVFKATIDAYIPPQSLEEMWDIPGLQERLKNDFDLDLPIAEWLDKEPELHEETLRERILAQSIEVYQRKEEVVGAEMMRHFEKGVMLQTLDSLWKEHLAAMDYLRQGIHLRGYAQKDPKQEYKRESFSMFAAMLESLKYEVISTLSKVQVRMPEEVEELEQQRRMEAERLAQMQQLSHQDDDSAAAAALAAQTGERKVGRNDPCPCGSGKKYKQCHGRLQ
Chain of Sialic acid-binding Ig-like lectin 9 (Homo sapiens) (Q9Y336 whole entry): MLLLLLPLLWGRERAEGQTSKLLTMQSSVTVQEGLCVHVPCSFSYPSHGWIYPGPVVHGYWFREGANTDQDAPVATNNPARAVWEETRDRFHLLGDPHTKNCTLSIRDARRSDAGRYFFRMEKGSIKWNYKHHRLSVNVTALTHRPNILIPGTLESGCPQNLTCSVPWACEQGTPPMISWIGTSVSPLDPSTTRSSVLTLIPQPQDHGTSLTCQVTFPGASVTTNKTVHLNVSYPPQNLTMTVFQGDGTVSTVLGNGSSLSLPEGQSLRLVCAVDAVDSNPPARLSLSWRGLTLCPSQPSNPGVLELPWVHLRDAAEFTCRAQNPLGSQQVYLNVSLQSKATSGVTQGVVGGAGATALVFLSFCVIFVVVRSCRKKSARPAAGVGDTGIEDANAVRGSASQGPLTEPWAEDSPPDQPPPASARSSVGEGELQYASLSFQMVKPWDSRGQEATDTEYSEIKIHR

| SMILES | Percent Effect [1] | Percent Effect [2] | Percent Effect [3] | Percent Effect [4] | Percent Effect (Trypanosoma cruzi) | Percent Effect [5] | Percent Effect [6] | Percent Effect (Homo sapiens) | Percent Effect [7] | Percent Effect [8] | Percent Effect [9] |
| --- | --- | --- | --- | --- | --- | --- | --- | --- | --- | --- | --- |
| CC(C)OCc1ccc(CNC(=O)CC(F)(F)F)cc1 | -5.75% | 21.1% | -5.14% | -0.714% | 3.83% | 0.719% | 3.98% | 6.56% | 8.37% | 23.5% | -9.86% |
| COCCC(=O)N1CCN(CCN(C)C)c2ncccc2C1 | -3.66% | 5.2% | 4.52% | 2.96% | -0.492% | -2.76% | 9.48% | 0.361% | 4.3% | 8.64% | -1.22% |
| CC(C)(C)N1CCCN(C(=O)c2csc(S(N)(=O)=O)c2)CC1 | -8.14% | 0% | 1.87% | -9.76% | -5.57% | -2.73% | -0.258% | -7.17% | -3.23% | -6.17% | -1.28% |
| CCCNC(=O)C(C)n1cc(Br)cn1 (stereo not given) | -2.1% | 7.79% | -0.549% | 2.6% | -1.87% | -194% | 5.49% | -4.17% | 4.3% | 18.5% | 0.506% |
| CCCNCC1(O)CCCN(Cc2cccc(C)c2)C1=O (stereo not given) | -3.44% | 0% | 3.08% | -2.93% | 1.57% | -1.82% | -2.66% | -21.7% | 3.23% | 5% | -1.9% |
| N#Cc1ccccc1CN1CCCCC1Cn1cncn1 (stereo not given) | -0.27% | 13.5% | -13.3% | -8.54% | -5.38% | 0% | -0.54% | 15.9% | 9.36% | 13.6% | -5.63% |
| Cc1ccc(-c2ncc(C(=O)NCCNc3ncccn3)s2)c(C)c1 | -2.83% | 5.41% | 2.58% | 1.25% | 7.83% | -2.4% | 1.8% | 11.8% | 5.42% | 16.1% | -8.22% |
| COc1ccc(C(=O)Nc2cnn(CC(=O)NC3CCCC3)c2)c(O)c1 | -2.21% | 13.7% | -8.3% | 5.57% | 3.77% | 0.798% | 9.16% | -10.3% | 11.5% | 25.9% | -3.82% |
| CCCc1nc(C)cc(N2CCC3(CCC(=O)N(CC4CC4)C3)CC2)n1 | -2.3% | 8.11% | -0.987% | 3.81% | -3.03% | 3.23% | 8.67% | 1.04% | -5.38% | 13.6% | -4% |
| O=C1[C@H]2CC[C@H](CN(Cc3ccccc3OC(F)F)C2)N1CC1CC1 | 2.17% | 13.5% | 8.9% | 13.9% | 4.05% | 13.3% | 17.1% | 19% | 7.94% | 17.1% | -1.8% |
| CCC(C)NC(=O)Cc1c(C)nc2c(c1C)c(=O)[nH]n2C (stereo not given) | 0.22% | 13% | 1.2% | 14% | 3.44% | 1.38% | 7.32% | -10.2% | 2.15% | 16.1% | -1.16% |
| Cc1cc(C(=O)NC2CCCN(c3ccccc3)C2=O)on1 (stereo not given) | -6.07% | 5.33% | -2.45% | -2.4% | -0.0974% | -1.56% | 8.37% | 5.07% | 1.64% | 13.6% | -2.89% |
| CNC(=O)Nc1cc(-c2ccc(Br)cc2)nn1CCO | -6.67% | 10.5% | 0.242% | 1.93% | 5.94% | -16.6% | 3.16% | -5.7% | 4.25% | 2.6% | -2.66% |
| CCC(=O)Nc1nnc(CCOc2cccc(OC)c2)s1 | -4.51% | -6.67% | 42.3% | 1.2% | -3.54% | -4.4% | 9.43% | 7.09% | 0% | -7.69% | -2% |
| COc1ccc2c(c1)CN(Cc1nc3c(cnn3C)c(=O)[nH]1)CC2 | -1.51% | 15.2% | -8.08% | 0.541% | 0.85% | 2.66% | 7.45% | 8.47% | 4.43% | 21.5% | -7.47% |
| CSc1ccc(CNC(c2ccccc2)c2nccn2C)cc1 (stereo not given) | -5.49% | 21.6% | -4% | 8.74% | 7.71% | -2.77% | 11.1% | 24.1% | 10.9% | 30.5% | -6.68% |
| COc1cc2cc(C(=O)O)n(C)c2c(OC)c1OC | 2.1% | -9.33% | 13.7% | 8.78% | -4.71% | -5.46% | 13.9% | 1.84% | -3.17% | -5.13% | -10% |
| Cc1ccc(CNC(=O)Nc2nnc(C)s2)cn1 | -1.62% | 23.7% | 1.54% | -3.95% | 1.03% | 2.16% | 15.1% | 1.76% | 8.37% | 25.9% | -9.14% |
| O=C(c1cnc(C2CC2)s1)N1CCCC(n2cccn2)C1 (stereo not given) | -2.59% | 8.11% | -1.44% | -0.959% | -7.26% | -5.61% | 1.26% | 21% | 6.4% | 11.1% | -5.53% |
| Cc1noc([C@@]23CCO[C@@H]2CCN(CC2CCOCC2)C3)n1 | 2.95% | 8% | 7.01% | 4.21% | -6.76% | -51.4% | 9.91% | 2.92% | 8.33% | 20% | -7.02% |

Reference: ChEMBL document CHEMBL3988442, “University of Dundee, Small-Polar-MMV Screening Library” (2021)
